# Reference: PubChem BioAssay (Tox21)
# Values joined by “and” are separate entries in the source; they are usually repeats but may differ in a detail not shown here. Identical values can stand only once. Records with an inconclusive call do not appear. A call without a number means that no potency is given here. A structure can be active in one record and inactive in another. Active and inactive are the calls of the source. Unless noted, the call rests on the fitted dose curve; in most records, active means well fitted curve in the direction sought with a large enough effect in the repeat runs; inconclusive means weak or mixed curves; inactive means no such curve, though single readings can be large; an effect the other way counts as inactive or inconclusive.
# Experiments:
# [1] = qHTS assay to identify small molecule antagonists of the androgen receptor (AR) signaling pathway using the MDA cell line in the presence of 0.5 nM R1881 - cell viability counter screen (AID 1259242); further: nearly all actives have a fitted effect of over 45% in size
# Summary of the method: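 Human breast carcinoma MDA-kb2 cells, cultured without CO2, receive compounds alongside 0.5 nM (final) R1881 agonist. After 16 hr at 37C, viability is taken as live-cell protease signal.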
# [2] = qHTS assay to identify small molecule HDAC inhibitors (AID 1259364); further: potency means the concentration at half of the fitted maximal effect;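 further: wild-type HCT-116 cells with endogenous class I/II HDAC activity; nearly all actives have a fitted effect of over 45% in size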; on activity change, negative = inhibition: top concentration of the series differs between compounds
# Summary of the method: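 After a 2 hr compound incubation (37C, 5% CO2), HCT-116 cells seeded at 1,500/well the day before received HDAC-Glo reagent; signal read as luminescence after 30 min at room temperature.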
# [3] = qHTS assay to identify small molecule HDAC inhibitors - cell viability counter screen (AID 1259365); further: series mostly up to about 92 µM; nearly all actives have a fitted effect of over 50% in size
# Summary of the method: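 HCT-116 (wild type), 1,500 cells/well, overnight 37C/5% CO2; compound in DMSO 2hr; CellTiter-Glo 30min RT; luminescence read.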
# [4] = qHTS assay to identify small molecule agonists of the sonic hedgehog signaling (Shh) pathway (AID 1259368; calls by dose curve;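 further: NIH/3T3-derived 3T3Gli1-Luc cells carrying a stable Gli1-driven firefly luciferase reporter; series mostly up to about 92 µM; nearly all actives have a fitted effect of over 15% in size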)
# Summary of the method: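 Stable NIH/3T3 Gli1-Luc reporter clone; 24 hr cpd exposure after a 4 hr settling period; luminescence endpoint.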
# [5] = qHTS assay to identify small molecule antagonists of the sonic hedgehog signaling (Shh) pathway (AID 1259369; calls by dose curve; further: nearly all actives have a fitted effect of over 45% in size; further: potency means the concentration at half of the fitted maximal effect)
# Summary of the method: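 Gli1 transcriptional reporter (firefly Luc) in NIH/3T3 background, conditioned-medium activated. 24hr exposure, luminescence endpoint.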
# [6] = molecular target: Estrogen receptor beta (Homo sapiens) (UniProt Q92731); experiment: qHTS assay to identify small molecule agonists of the estrogen receptor beta (ER-beta) signaling pathway (AID 1259377; active means well fitted activation curve with a large enough effect in the signal ratio in the repeat runs, not every such curve was filed as active; the % refers to the signal ratio)
# Summary of the method: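 Beta-lactamase reporter readout: fluorescence of LiveBLAzer B/G FRET substrate after 2 h at room temperature, following 16 h compound treatment of ER-beta-UAS-bla HEK293T cells at 37C in 2% charcoal-stripped FBS medium.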
# [7] = molecular target: Estrogen receptor beta (Homo sapiens) (UniProt Q92731); experiment: qHTS assay to identify small molecule antagonists of the estrogen receptor beta (ER-beta) signaling pathway (AID 1259378; active means well fitted inhibition curve with a large enough effect in the signal ratio in the repeat runs, not every such curve was filed as active; the % refers to the signal ratio; further: potency means the concentration at half of the fitted maximal effect)
# Summary of the method: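 ER-beta-UAS-bla HEK293T cells in 2% charcoal-stripped FBS medium treated with compound plus 1nM final 17-beta-estradiol for 16 hr at 37C. Beta-lactamase reporter read by FRET substrate fluorescence after 2 hours at room temperature.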
# [8] = molecular target: Androgen receptor (Homo sapiens) (UniProt P10275); experiment: qHTS assay to identify small molecule agonists of the androgen receptor (AR) signaling pathway in the presence of an antagonist (AID 1259381; calls by dose curve; further: nearly all actives have a fitted effect of over 15% in size)
# Summary of the method: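 AR antagonist background: nilutamide 3.0uM final. Cell line: MDA-kb2, MMTV-driven luciferase, responsive to both AR and GR. Exposure 16hr, 37C, no CO2; ONE-Glo luminescence.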
# [9] = qHTS assay to identify small molecule antagonists of the estrogen receptor beta (ER-beta) signaling pathway - cell viability counter screen (AID 1259382); further: series mostly up to about 92 µM; nearly all actives have a fitted effect of over 55% in size
# Summary of the method: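 HEK293T ER-beta-UAS-bla, 2% charcoal-stripped FBS; compounds + 1nM E2 16 hr 37C; CellTiter-Glo luminescence, 30 min RT.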
# [10] = molecular target: Estrogen receptor (Homo sapiens) (UniProt P03372); experiment: qHTS assay to identify small molecule agonists of the estrogen receptor alpha (ER-alpha) signaling pathway in the presence of an antagonist (AID 1259383; calls by dose curve; further: top concentration of the series differs between compounds; nearly all actives have a fitted effect of over 15% in size)
# Summary of the method: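 ER-alpha agonism measured under antagonist challenge: 10.0nM ICI-182,780 (final) plus compound, 15 concentrations, 22hr, VM7Luc4E2 ERE-luciferase cells. Read by luminescence.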
# [11] = qHTS assay to identify small molecule agonists or antagonists of the thyroid stimulating hormone receptor (TSHR) signaling pathway - wild type cell line counter screen (AID 1259384; calls by dose curve)
# Summary of the method: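 Wild-type Hek293 cells, 800/well, 18 h at 37C, then compound with Ro20-1724 for 30 min RT. cAMP by HTRF (cAMP-d2/anti-cAMP cryptate), 1 h RT, fluorescence read. 15 concentrations, triplicates.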
# [12] = molecular target: Thyrotropin receptor (Homo sapiens) (UniProt P16473); experiment: qHTS assay to identify small molecule antagonists of the thyroid stimulating hormone receptor (TSHR) signaling pathway (AID 1259385; calls by dose curve; further: nearly all actives have a fitted effect of over 20% in size)
# Summary of the method: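 TSHR-HEK293 cells (800/well) plated 18 h, then compounds with Ro20-1724 and TSH at 1.5 ng/mL final, 30 min at room temperature. cAMP quantified by HTRF (cAMP-d2/anti-cAMP-cryptate, 1 h); 15 concentrations in triplicate.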
# [13] = qHTS assay to identify small molecule agonists of the estrogen receptor alpha (ER-alpha) signaling pathway in the presence of an antagonist - cell viability counter screen (AID 1259386);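 further: series mostly up to about 92 µM; cells exposed to compounds for 22 h at 37 °C before the viability read; nearly all actives have a fitted effect of over 30% in size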
# Summary of the method: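 Steps: 5-day stripped-FBS culture; seed and incubate 24hr; add ICI-182,780 (10.0nM final); pin 15-point compound titration; incubate 22hr at 37C; add CellTiter-Fluor at 21hr; read fluorescence.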
# [14] = qHTS assay to identify small molecule agonists of the sonic hedgehog signaling (Shh) pathway - cell viability counter screen (AID 1259366); further: nearly all actives have a fitted effect of over 50% in size
# Summary of the method: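 CellTiter-Fluor fluorescence read-out, 1 hr at 37C, added after 23hr compound exposure. Cells: 3T3 Gli1-Luc, an NIH/3T3 clone with stably integrated Gli1-Luc reporter, plated 4hr before compound.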
# [15] = qHTS assay to identify small molecule agonists of the androgen receptor (AR) signaling pathway in the presence of an antagonist - cell viability counter screen (AID 1259379);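 further: MDA-kb2 human breast cancer cells carrying an MMTV luciferase reporter; series mostly up to about 92 µM; nearly all actives have a fitted effect of over 25% in size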
# Summary of the method: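 Counter screen for cell viability run in parallel with the AR agonist-mode luciferase assay. MDA-kb2 cells were co-treated with nilutamide (3.0uM final) and compounds, then incubated 16 hr at 37C, and CellTiter-Fluor fluorescence was measured.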
# [16] = qHTS assay to identify small molecule agonists of the estrogen receptor beta (ER-beta) signaling pathway - cell viability counter screen (AID 1259380); further: nearly all actives have a fitted effect of over 30% in size; further: potency means the concentration at half of the fitted maximal effect
# Summary of the method: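 In this qHTS counter screen, HEK293T cells carrying an ER-beta/UAS beta-lactamase reporter, grown in 2% charcoal-stripped FBS, received compound for 16 hr; ATP-based CellTiter-Glo luminescence was then read after 30 min at room temperature.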
# [17] = qHTS assay to identify small molecule antagonists of the sonic hedgehog signaling (Shh) pathway - cell viability counter screen (AID 1259367); further: nearly all actives have a fitted effect of over 55% in size
# Summary of the method: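 Tox21 library chemicals were tested on a Gli1-Luc NIH/3T3 clone (2,000 cells/well) stimulated by conditioned medium; viability was quantified as fluorescence from CellTiter-Fluor reagent added at 23 hr.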
# [18] = molecular target: Progesterone receptor (Homo sapiens) (UniProt P06401); experiment: qHTS assay to identify small molecule agonists of the progesterone receptor (PR) signaling pathway (AID 1346784; calls by dose curve; further: nearly all actives have a fitted effect of over 30% in size)
# Summary of the method: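 HEK 293T PR-UAS-bla reporter cells, 2% charcoal-stripped FBS; 6 hr settle at 37C/5% CO2, compound (DMSO) 16 hr, LiveBLAzer B/G FRET substrate 2 hr RT, fluorescence intensity read.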
# [19] = molecular target: Estrogen receptor (Homo sapiens) (UniProt P03372); experiment: qHTS assay to identify small molecule antagonists of the estrogen receptor alpha (ER-alpha) signaling pathway using the BG1 cell line in the presence of 0.1 nM 17-beta-estradiol (AID 1259244); further: nearly all actives have a fitted effect of over 50% in size
# Summary of the method: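 Seeding of stripped-serum-adapted VM7Luc4E2 cells, 24 h attachment, compound transfer, then 0.1 nM final 17beta-estradiol; after 22 h incubation, ONE-Glo reagent and luminescence reading.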
# Sequence of Thyrotropin receptor (Homo sapiens) (P16473 whole entry, looked up): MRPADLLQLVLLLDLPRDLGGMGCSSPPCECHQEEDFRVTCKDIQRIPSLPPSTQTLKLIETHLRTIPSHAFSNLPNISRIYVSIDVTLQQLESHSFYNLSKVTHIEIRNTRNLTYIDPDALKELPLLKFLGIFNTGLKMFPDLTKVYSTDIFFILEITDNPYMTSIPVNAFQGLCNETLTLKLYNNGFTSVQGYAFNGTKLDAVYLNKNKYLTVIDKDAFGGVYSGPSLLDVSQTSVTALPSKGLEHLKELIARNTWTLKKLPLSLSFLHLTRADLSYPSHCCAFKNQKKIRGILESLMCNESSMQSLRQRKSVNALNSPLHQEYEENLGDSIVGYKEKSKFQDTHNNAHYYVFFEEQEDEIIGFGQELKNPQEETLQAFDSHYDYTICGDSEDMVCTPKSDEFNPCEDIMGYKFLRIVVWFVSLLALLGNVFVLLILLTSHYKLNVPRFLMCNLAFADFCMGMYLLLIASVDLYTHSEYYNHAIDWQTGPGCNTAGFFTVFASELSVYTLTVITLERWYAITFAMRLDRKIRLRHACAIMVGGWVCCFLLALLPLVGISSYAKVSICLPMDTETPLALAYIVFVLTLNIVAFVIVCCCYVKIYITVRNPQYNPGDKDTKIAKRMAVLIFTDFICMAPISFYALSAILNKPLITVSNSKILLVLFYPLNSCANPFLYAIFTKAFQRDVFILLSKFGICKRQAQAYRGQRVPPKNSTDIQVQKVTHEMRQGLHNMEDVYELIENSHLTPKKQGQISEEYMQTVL
# Sequence of Estrogen receptor (Homo sapiens) (P03372 whole entry, looked up): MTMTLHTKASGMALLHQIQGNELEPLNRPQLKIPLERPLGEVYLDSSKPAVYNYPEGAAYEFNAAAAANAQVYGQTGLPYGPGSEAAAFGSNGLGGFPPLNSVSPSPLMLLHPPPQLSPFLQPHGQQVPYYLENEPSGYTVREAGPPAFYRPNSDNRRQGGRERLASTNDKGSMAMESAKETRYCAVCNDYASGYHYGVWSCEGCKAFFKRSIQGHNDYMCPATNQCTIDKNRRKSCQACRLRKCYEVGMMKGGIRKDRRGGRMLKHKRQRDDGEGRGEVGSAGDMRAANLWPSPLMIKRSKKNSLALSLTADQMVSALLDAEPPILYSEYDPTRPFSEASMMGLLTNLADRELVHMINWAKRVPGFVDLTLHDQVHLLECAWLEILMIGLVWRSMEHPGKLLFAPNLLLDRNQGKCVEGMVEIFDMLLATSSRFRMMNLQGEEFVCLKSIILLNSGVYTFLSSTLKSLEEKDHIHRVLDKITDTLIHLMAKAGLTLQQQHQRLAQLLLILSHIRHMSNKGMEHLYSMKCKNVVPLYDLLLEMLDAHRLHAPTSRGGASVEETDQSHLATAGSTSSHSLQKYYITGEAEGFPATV
# Sequence of Androgen receptor (Homo sapiens) (P10275 whole entry, looked up): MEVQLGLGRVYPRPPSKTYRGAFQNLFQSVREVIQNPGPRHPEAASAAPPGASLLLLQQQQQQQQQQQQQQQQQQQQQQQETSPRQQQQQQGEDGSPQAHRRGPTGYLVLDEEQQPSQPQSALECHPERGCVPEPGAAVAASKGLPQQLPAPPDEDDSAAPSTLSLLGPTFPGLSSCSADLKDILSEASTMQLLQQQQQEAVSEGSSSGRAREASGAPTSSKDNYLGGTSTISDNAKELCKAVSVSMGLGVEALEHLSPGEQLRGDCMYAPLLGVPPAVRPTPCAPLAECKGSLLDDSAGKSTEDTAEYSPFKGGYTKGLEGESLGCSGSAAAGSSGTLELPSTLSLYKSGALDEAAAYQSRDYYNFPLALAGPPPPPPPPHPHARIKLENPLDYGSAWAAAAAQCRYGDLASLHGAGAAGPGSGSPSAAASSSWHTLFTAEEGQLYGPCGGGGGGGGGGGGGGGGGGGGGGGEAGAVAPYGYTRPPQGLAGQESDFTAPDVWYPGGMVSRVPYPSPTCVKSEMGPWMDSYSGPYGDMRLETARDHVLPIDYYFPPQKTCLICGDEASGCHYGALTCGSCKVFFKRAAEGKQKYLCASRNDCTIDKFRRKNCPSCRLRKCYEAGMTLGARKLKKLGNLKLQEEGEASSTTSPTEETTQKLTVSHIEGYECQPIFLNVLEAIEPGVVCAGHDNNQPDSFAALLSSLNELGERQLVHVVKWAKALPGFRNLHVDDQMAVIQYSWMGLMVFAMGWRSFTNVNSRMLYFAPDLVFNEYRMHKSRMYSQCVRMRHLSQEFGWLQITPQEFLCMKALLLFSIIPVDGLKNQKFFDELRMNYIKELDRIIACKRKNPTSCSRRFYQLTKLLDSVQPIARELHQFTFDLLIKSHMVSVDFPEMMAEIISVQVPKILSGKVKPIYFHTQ
# Sequence of Estrogen receptor beta (Homo sapiens) (Q92731 whole entry, looked up): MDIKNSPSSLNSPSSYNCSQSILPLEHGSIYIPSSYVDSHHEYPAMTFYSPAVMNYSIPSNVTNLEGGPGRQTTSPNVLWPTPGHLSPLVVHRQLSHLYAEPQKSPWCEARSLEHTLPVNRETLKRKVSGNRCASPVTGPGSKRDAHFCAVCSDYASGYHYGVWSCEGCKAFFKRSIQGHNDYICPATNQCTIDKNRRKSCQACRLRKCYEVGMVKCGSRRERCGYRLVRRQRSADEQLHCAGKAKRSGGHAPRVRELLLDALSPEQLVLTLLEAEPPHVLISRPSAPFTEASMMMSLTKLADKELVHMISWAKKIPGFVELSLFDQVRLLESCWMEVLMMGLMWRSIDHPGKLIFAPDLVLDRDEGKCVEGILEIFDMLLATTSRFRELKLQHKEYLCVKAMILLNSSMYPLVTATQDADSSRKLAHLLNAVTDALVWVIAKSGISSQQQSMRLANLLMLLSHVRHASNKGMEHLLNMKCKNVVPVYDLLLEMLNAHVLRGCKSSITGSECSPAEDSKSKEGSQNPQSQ
# Sequence of Progesterone receptor (Homo sapiens) (P06401 whole entry, looked up): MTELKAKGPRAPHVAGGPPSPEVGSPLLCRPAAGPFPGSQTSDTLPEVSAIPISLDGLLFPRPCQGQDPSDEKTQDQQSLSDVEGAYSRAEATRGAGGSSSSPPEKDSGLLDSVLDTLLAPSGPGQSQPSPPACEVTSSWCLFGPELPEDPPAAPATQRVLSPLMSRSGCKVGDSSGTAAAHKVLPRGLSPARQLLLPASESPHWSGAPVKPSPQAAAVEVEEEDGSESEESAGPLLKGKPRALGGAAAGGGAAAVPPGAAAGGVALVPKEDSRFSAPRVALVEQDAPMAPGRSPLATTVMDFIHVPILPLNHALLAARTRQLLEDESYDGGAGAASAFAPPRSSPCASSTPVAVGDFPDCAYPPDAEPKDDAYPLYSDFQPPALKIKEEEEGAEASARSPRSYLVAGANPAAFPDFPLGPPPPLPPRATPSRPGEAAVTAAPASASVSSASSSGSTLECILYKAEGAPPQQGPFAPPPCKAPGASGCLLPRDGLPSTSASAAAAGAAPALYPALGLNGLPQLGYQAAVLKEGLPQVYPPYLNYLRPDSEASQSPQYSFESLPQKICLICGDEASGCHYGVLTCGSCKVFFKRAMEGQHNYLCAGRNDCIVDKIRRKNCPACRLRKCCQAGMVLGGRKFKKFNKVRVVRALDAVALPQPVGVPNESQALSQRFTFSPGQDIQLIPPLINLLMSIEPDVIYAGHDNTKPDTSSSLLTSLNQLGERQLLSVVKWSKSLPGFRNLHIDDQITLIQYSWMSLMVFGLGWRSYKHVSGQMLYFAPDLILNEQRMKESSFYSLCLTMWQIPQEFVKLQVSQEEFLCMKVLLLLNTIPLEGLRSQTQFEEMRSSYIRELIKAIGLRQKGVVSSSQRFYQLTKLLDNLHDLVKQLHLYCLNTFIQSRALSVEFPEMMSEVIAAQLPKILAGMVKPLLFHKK
smiles,measurement,setting,value
O=P(OCC(Br)CBr)(OCC(Br)CBr)OCC(Br)CBr (centres undefined),Potency,[1],inactive
same,Potency,[2],inactive
same,Potency,[3],inactive
same,Potency,[4],inactive
same,Potency,[5],inactive
same,Potency,[6],inactive
same,Potency,[7],23.1 µM (active)
same,Potency,[8],inactive
same,Potency,[9],inactive
same,Potency,[10],inactive
same,outcome,[11],inactive
same,Potency,[12],inactive
same,Potency,[13],inactive
O=C(O)COc1cc(Cl)c(Cl)cc1Cl,Potency,[1],inactive
same,Potency,[2],inactive
same,Potency,[3],inactive
same,Potency,[14],inactive
same,Potency,[4],inactive
same,Potency,[5],inactive
same,Potency,[6],inactive
same,Potency,[7],inactive
same,Potency,[15],inactive
same,Potency,[16],inactive
same,Potency,[8],inactive
same,Potency,[9],inactive
same,outcome,[11],inactive
same,Potency,[12],inactive
same,Potency,[13],inactive
Nc1ccccc1C(=O)OCCc1ccccc1,Potency,[1],inactive
same,Potency,[2],9.73 µM (active) and 3.86 µM (active)
same,Potency,[3],inactive
same,Potency,[14],inactive
same,Potency,[17],inactive
same,Potency,[5],inactive
same,Potency,[15],inactive
same,Potency,[16],9.73 µM (active) and 7.7 µM (active)
same,outcome,[11],inactive
same,Potency,[12],inactive
same,Potency,[13],inactive
OC[P+](CO)(CO)CO,Potency,[1],inactive
same,Potency,[2],inactive
same,Potency,[14],inactive
same,Potency,[4],inactive
same,Potency,[5],31 µM (active) and inactive
same,Potency,[9],inactive
same,outcome,[11],inactive
same,Potency,[12],inactive
same,Potency,[13],inactive
same,Potency,[18],inactive
CCCCCCCCP(=O)(O)O,Potency,[1],inactive
same,Potency,[2],inactive
same,Potency,[3],inactive
same,Potency,[14],inactive
same,Potency,[4],inactive
same,Potency,[5],inactive
same,Potency,[6],inactive
same,Potency,[7],inactive
same,Potency,[15],inactive
same,Potency,[16],inactive
same,Potency,[9],inactive
same,outcome,[11],inactive
same,Potency,[12],inactive
same,Potency,[13],inactive
O=C(O)C(Cl)(Cl)Br,Potency,[1],inactive
same,Potency,[2],inactive
same,Potency,[3],inactive
same,Potency,[14],inactive
same,Potency,[4],inactive
same,Potency,[5],inactive
same,Potency,[6],inactive
same,Potency,[15],inactive
same,Potency,[16],inactive
same,Potency,[9],inactive
same,outcome,[11],inactive
same,Potency,[12],inactive
same,Potency,[13],inactive
CCCCCCCCCCCCN=C(N)N,"viability change, negative = cytotoxic",[1],-1.29% [at 3.26 µM] (inactive)
same,"activity change, negative = inhibition",[2],5.66% [at 3.27 µM] (inactive)
same,"viability change, negative = cytotoxic",[14],23.3% [at 3.27 µM] (inactive)
same,"viability change, negative = cytotoxic",[17],1.35% [at 3.27 µM] (inactive)
same,activity change,[4],"0.488% [at 3.27 µM, stronger effect = higher value] (inactive)"
same,Potency,[5],671 nM (active)
same,"activity change, negative = cytotoxicity",[15],-9.57% [at 3.27 µM] (inactive)
same,"activity change, negative = cytotoxicity",[9],-18.7% [at 3.27 µM] (inactive)
same,cAMP activity change,[11],1.76% [at 3.27 µM] (inactive)
same,"activity change, negative = inhibition",[12],0.876% [at 3.27 µM] (inactive)
same,"activity change, negative = cytotoxicity",[13],-1.52% [at 3.27 µM] (inactive)
same,activation,[18],2.06% [at 3.27 µM] (inactive)
CCCN(CCOc1c(Cl)cc(Cl)cc1Cl)C(=O)n1ccnc1,Potency,[1],inactive
same,Potency,[2],inactive
same,Potency,[3],inactive
same,Potency,[14],inactive
same,Potency,[17],inactive
same,Potency,[4],inactive
same,Potency,[5],6240 nM (active)
same,Potency,[6],inactive
same,Potency,[15],inactive
same,Potency,[16],inactive
same,Potency,[9],inactive
same,outcome,[11],inactive
same,Potency,[12],inactive
same,Potency,[13],inactive
same,Potency,[18],inactive
C=CC(C)(CCC=C(C)C)OC(=O)c1ccccc1N (centres undefined),Potency,[1],inactive
same,Potency,[2],inactive
same,Potency,[3],inactive
same,Potency,[14],inactive
same,Potency,[4],inactive
same,Potency,[5],inactive
same,Potency,[15],inactive
same,Potency,[16],inactive
same,Potency,[9],inactive
same,outcome,[11],inactive
same,Potency,[12],inactive
same,Potency,[13],inactive
same,Potency,[18],inactive
CC(=O)OC(c1ccccc1)C(Cl)(Cl)Cl (centres undefined),Potency,[19],inactive
same,Potency,[2],inactive
same,Potency,[3],inactive
same,Potency,[14],inactive
same,Potency,[4],inactive
same,Potency,[5],inactive
same,Potency,[15],inactive
same,Potency,[16],inactive
same,Potency,[9],inactive
same,Potency,[10],inactive
same,outcome,[11],inactive
same,Potency,[13],inactive
same,Potency,[18],inactive
